Among the data in PubChem BioAssay (NCATS) are Potency and outcome values, retold here.

Inconclusive results are not listed. A number with no mark means an inactive call. Calls of active or inactive are those of the source. Calls follow the shape of the dose curve; as a rule, active = well fitted curve in the direction sought with a large enough effect; inconclusive = small, poorly fitted or top-dose-only effect, or another doubt; inactive = no such curve, though single readings can be large; an effect the other way counts as inactive or inconclusive.

The subject of assay [1] is Zika virus NS2B-NS3 protease (linked construct). Kind of assay: Primary screen NINDS Rhodamine qHTS for Zika virus inhibitors (AID 1347160). Also: nearly all actives have a fitted effect of over 55% in size. Also: potency is read from the fitted curve at half-maximal effect. The gist of the method:
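Each compound, titrated, sat 15 min with 25 nM linked protease before 1.5 microM Rhodamine110 substrate went in. Fluorescence gain over the next 15 min, in pH 8.0 Tris with Tween 20, gave Hill-fitted curves.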

A short description of assay [2]: Panc-1005 Cancer Cell Toxicity qHTS against the NCATS CANVASS Library (AID 1347349). Also: nearly all actives have a fitted effect of over 60% in size. Also: potency is read from the fitted curve at half-maximal effect. An outline of the steps: (§1)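 ATP content after 72 h treatment, detected by CellTiter-Glo luminescence (15min room-temperature development), reflects cell viability. Wells contained 1000 cells and received compounds at 11 concentrations.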
(In general: In qHTS, concentration-response curves come from the screen itself.)

Assay [3] in a line: A2780 Cisplatin Sensitive Ovarian Cancer Cell Toxicity qHTS against the NCATS CANVASS Library (AID 1347353). Also: nearly all actives have a fitted effect of over 60% in size. Also: potency is read from the fitted curve at half-maximal effect. The gist of the method: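 Quantitative HTS format: eleven compound concentrations applied to pre-seeded cells, 72 h incubation at 37 °C, then ATP detection by luminescence.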
Assay [4] is described as follows: UWB1.289-WTBRCA1 Cancer Cell Toxicity qHTS against the NCATS CANVASS Library (AID 1347354). Also: potency is read from the fitted curve at half-maximal effect. The gist of the method:
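Using an ATP-based luminescent reagent after three days of treatment, toxicity is scored across an eleven-concentration range in wells holding 1000 cells each.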

Assay [5] in a line: HEK293 18hr Apoptosis Induction qHTS against the NCATS CANVASS Library (AID 1347357). Also: potency is read from the fitted curve at half-maximal effect. An outline of the steps:
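HEK293 cells (500/well, DMEM + 10% FBS) treated with an 11-point series for 18 h at 37 degrees C. Caspase-3/7 activity read by Caspase-Glo luminescence after 15 min at room temperature.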

In assay [6] the test system is NAD(P)H diaphorase (Clostridium kluyveri). Kind of assay: Diaphorse counterscreen qHTS: Assay Interference Panel against the NCATS CANVASS Library (AID 1347362). The gist of the method: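 Clostridium kluyveri diaphorase in PBS + 0.01% Tween-20 preincubated 15 min with compounds. Resazurin and NADH then added for 5 min at room temperature in the dark; resorufin fluorescence read (ex 525, em 598).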
In general terms: The purpose of a counterscreen is to sort out artefacts and off-target activity.

Assay [7] can be described thus: KB-8-5-11 Cancer Cell Toxicity qHTS against the NCATS CANVASS Library (AID 1347364). Also: nearly all actives have a fitted effect of over 75% in size. Also: potency is read from the fitted curve at half-maximal effect. The gist of the method: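 Luminescent ATP signal (CellTiter-Glo, 10 min at room temperature) measured cell survival of KB-8-5-11 after 72 hr compound treatment. For confirmation, the cells were also grown with 1uM tariquidar.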
Assay [8] can be described thus: SDT Cancer Cell Toxicity qHTS against the NCATS CANVASS Library (AID 1347365). Also: nearly all actives have a fitted effect of over 60% in size. Also: potency is read from the fitted curve at half-maximal effect. An outline of the steps: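 Canine SDT glioma cell toxicity was scored by ATP-dependent luminescence after a 72 hr incubation with an 11-point compound series.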
The nature of assay [9]: G06 Cancer Cell Toxicity qHTS against the NCATS CANVASS Library (AID 1347368). Also: nearly all actives have a fitted effect of over 60% in size. Also: potency is read from the fitted curve at half-maximal effect. The gist of the method: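 Quantitative HTS in G06 cells (dog glioma): 72 hr treatment, 11 concentrations, then ATP-based luminescent viability readout; bortezomib 0.1 nM–4.6 uM final as reference.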
Assay [10] is described as follows: qHTS for ATAD5 Antagonist screened against the NCATS CANVASS Library (AID 1347370). Also: nearly all actives have a fitted effect of over 65% in size. Also: potency is read from the fitted curve at half-maximal effect. The gist of the method:
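HEK293T-ATAD5 luc reporter, 2000 cells/well; 5hr attach; cpd + 10 uM 5-FUrd; 16hr 37C, 5% CO2. Readouts: CellTiter-Fluor fluorescence (1hr), then Amplite luciferase luminescence (30min RT).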

A short description of assay [11]: qHTS for Hypoxia signaling pathway (HIF-1) antagonists against the NCATS CANVASS Library (AID 1347374). The gist of the method: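 Beta-lactamase reporter under HRE control in ME-180 cells; CoCl2 stimulus (60 uM solution as added), compounds 11-pt qHTS, 17 h 37C. CCF4 dye 2 h RT, 460/530 nm emission. CellTiter-Glo viability in same wells.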
Assay [12] can be described thus: qHTS for Hypoxia signaling pathway (HIF-1) agonists against the NCATS CANVASS Library (AID 1347375). An outline of the steps:
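An HRE-beta-lactamase ME-180 line is exposed for 17 h to an 11-point compound series, then read by CCF4-AM FRET. Cytotoxicity is measured in parallel in the same wells with CellTiter-Glo, and autofluorescence is checked separately.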

The nature of assay [13]: Cytotoxicity qHTS for assessment of Hepg2 cells membrane integrity screened against the NCATS CANVASS Library (AID 1347387). An outline of the steps: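 Membrane damage in HepG2 monolayers was estimated from released LDH, measured with CytoTox-ONE (ex 560/em 590 nm), after 5 hr treatment across 0.59 nM - 46 uM final.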
The nature of assay [14]: qHTS for activators of dead-cell proteases activity screened against the NCATS CANVASS Library (AID 1347392).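 Also: luminescence from protease leaking out of membrane-damaged cells cleaving impermeant substrate; rising signal means more cytotoxicity.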 Also: potency is read from the fitted curve at half-maximal effect. An outline of the steps:
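HepG2, 2000 cells/well, 18 h attach; cpd 11-pt, 5 h 37C 5% CO2; CytoTox-Glo (AAF-aminoluciferin) 15 min RT; luminescence read.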

A short description of assay [15]: qHTS for inhibitors of Wild type Zika virus screened against the NCATS CANVASS Library (AID 1347396).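 Also: ATP luminescence of surviving cells so rescue from viral cell killing; series mostly up to about 46 µM.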 An outline of the steps:
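Vero 766 (African green monkey) cells, 1000 per well, attached overnight, then compounds were added in an 11-point series before wild-type Zika virus infection. After 72 h at 37C, cell viability was read as CellTiter Glo luminescence.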

Assay [16] is described as follows: Redox Reaction Profiling qHTS: Assay Interference Panel against the NCATS CANVASS Library (AID 1347401). Also: potency is read from the fitted curve at half-maximal effect. The gist of the method:
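Fluorescence read-out (525 nm excitation, 598 nm emission) at time zero and after 15 min in the dark tracked resorufin formation. Mix: 5 uM resazurin, 200 uM DTT, HEPES pH 7.3 buffer with NaCl.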

Assay [17] in a line: UWB1.289 Cancer Cell Toxicity qHTS against the NCATS CANVASS Library (AID 1347347). Also: nearly all actives have a fitted effect of over 60% in size. Also: potency is read from the fitted curve at half-maximal effect. An outline of the steps:
as §1

Assay [18] in a line: OV-SAHO Cancer Cell Toxicity qHTS against the NCATS CANVASS Library (AID 1347348). Also: series mostly up to about 38 µM; nearly all actives have a fitted effect of over 55% in size. An outline of the steps: as §1
Assay [19] can be described thus: qHTS for activators of Nrf2/ARE signaling pathway screened against the NCATS CANVASS Library (AID 1347391). Also: nearly all actives have a fitted effect of over 60% in size. An outline of the steps: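 Activation of Nrf2/ARE was scored in ARE-bla HepG2 cells after 16 h compound exposure using CCF4 beta-lactamase fluorescence ratio readings.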
Assay [20] is described as follows: Vero-766 cells viability qHTS against the NCATS CANVASS Library: Counterscreen for Zika virus inhibition assay (AID 1347394). Also: nearly all actives have a fitted effect of over 60% in size. Also: potency is read from the fitted curve at half-maximal effect. The gist of the method:
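Vero 766 cells (1000/well), without Zika virus, were exposed to compounds for 72 h at 37C. Viability was measured by CellTiter Glo luminescence. Media-only wells served as 100% inhibition.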

Take `O=C1C[C@@H](c2ccc(O)c(-c3c(O)cc(O)c4c3O[C@H](c3ccc(O)cc3)CC4=O)c2)Oc2cc(O)cc(O)c21`: in [1], the Potency was 4.84 µM (active). The Potency entry in assay [2], in assay [3], in [4], in assay [5], in assay [6] and in assay [7] was “inactive” in each case. The Potency entry in assay [8], in assay [9], in assay [10], in assay [11], in assay [12] and in [14] was “inactive” throughout. Further, the Potency entry in assay [15] and in assay [16] was “inactive” each time. The outcome in assay [13] was inactive.
As to `O=C(O)[C@@]12COC3(O)C1CCN1CC[C@H]3[C@@H]1c1c2[nH]c2ccccc12`, the Potency result in assay [1], in [17], in [18], in assay [2], in [3] and in [4] was “inactive” throughout. In addition, the Potency entry in [5], in assay [6], in assay [7], in [9], in [10] and in assay [11] was “inactive” in each case. In addition, the Potency entry in [12], in assay [19], in assay [20] and in assay [15] was “inactive” in each case. The result in assay [13] was inactive. Also, in [16], the Potency is 21.5 µM (active).
`CCCCCCCCCCCCCCC[C@H](O)C[C@@H](O)C[C@@H](O)C[C@@H](O)C[C@@H](O)C[C@H]1CC=CC(=O)O1`: the Potency in assay [1] was 44 µM (active); in assay [17], 2.11 µM (active); in assay [2], 1.88 µM (active); in [3], 743 nM (active); in assay [4], 3.34 µM (active); in assay [7] it was 6.62 µM (active). The Potency in assay [8] is 2.96 µM (active); in assay [9], 2.64 µM (active); in assay [10], 26.3 µM (active); in [14], 13.2 µM (active); in assay [20], 5.24 µM (active). Moreover, the Potency result in [6], in assay [19] and in assay [16] was “inactive” each time.
As for `CC1(C)CC[C@]2(C(=O)O)CC[C@]3(C)C(=CC[C@@H]4[C@@]5(C)C[C@@H](O)[C@H](O)C(C)(C)[C@@H]5CC[C@]43C)[C@@H]2C1`, the results for the Potency in assay [1] and in assay [17] were 19.6 µM (active) and 11.8 µM (active), respectively. The Potency entry in assay [5], in assay [8], in assay [9], in [10], in assay [19] and in [16] was “inactive” in each case.
As for `COc1ccc([C@@H]2c3cc(OC)c(OC)cc3C(=O)C(C)C2C)cc1OC` (stereo partly drawn), the Potency result in assay [1], in assay [17], in assay [2], in [4], in [6] and in assay [7] was “inactive” each time. Also, the Potency entry in assay [8], in assay [9], in assay [11], in [12], in assay [14] and in assay [15] was “inactive” in each case. Besides, in [16], the Potency entry was “inactive”. Also, the Potency in assay [10] is 20.9 µM (active). Besides, the call in [13] was inactive.
Turning to `C=C(C)C(=O)O[C@H]1C[C@H](C)[C@@H](OC(C)=O)CC[C@@]2(C)O[C@@H]2[C@H]2OC(=O)C(COC(C)=O)=C12`, the Potency in assay [1] is 31.1 µM (active); in assay [17] it was 6.66 µM (active); in assay [2] it was 6.68 µM (active); in assay [3], 833 nM (active); in assay [4], 7.47 µM (active); in [5], 9.35 µM (active). Besides, the values for the Potency in assay [8], in [9] and in assay [10] were 6.62 µM (active), 2.64 µM (active) and 16.6 µM (active), respectively. Besides, the Potency entry in [6], in [14] and in assay [16] was “inactive” in each case. In addition, the result in assay [13] was inactive.
As for `O=c1cc(-c2ccc(O)c(O[C@@H]3O[C@H](CO)[C@@H](O)[C@H](O)[C@H]3O)c2)oc2cc(O[C@@H]3O[C@H](CO)[C@@H](O)[C@H](O)[C@H]3O)cc(O)c12`, the Potency in assay [1] was 27.7 µM (active). Besides, the Potency result in assay [18], in assay [2], in [4], in assay [5], in [7] and in [10] was “inactive” throughout. The Potency result in assay [11], in assay [12], in assay [19], in assay [20], in assay [15] and in assay [16] was “inactive” each time. In assay [13], the call was inactive.
